Reference: PubChem BioAssay
A number with no mark means an inactive call. A call without a number means that no potency is given here. For part of these data: Potency and affinity values are given separately. Activity calls are given as the source filed them. Unless noted, the rule behind the calls is not given here.

Assays:
[1] = antimalarial activity against Dd2 strain (AID 2302;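 active = growth inhibition above 50% at the single 2 µM test dose, taken to imply half-maximal potency below 2 µM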); details: P. falciparum Dd2 in RBCs, LDH growth readout, 72 h; at 2 µM; stronger effect = higher value
[2] = HepG2 cytotoxicity, primary screen, cytotoxicity control for P. falciparum antimalarial project, cell-based, ATP luminescence (AID 2303;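 active = inhibition above 50%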); details: HepG2 viability, 24-48 h, at 10 µM, stronger effect = higher value
[3] = target: L-lactate dehydrogenase (Plasmodium falciparum (isolate CDC / Honduras)) (UniProt Q27743); test: PfLDH activity inhibition – cell lysate, 3D7 strain, counter-screen for P. falciparum growth inhibition project (AID 2304); details: P. falciparum 3D7 crude extract, LDH APAD/NBT absorbance; at 2 µM; stronger effect = higher value
L-lactate dehydrogenase (Plasmodium falciparum (isolate CDC / Honduras)), sequence (Q27743 whole entry, looked up): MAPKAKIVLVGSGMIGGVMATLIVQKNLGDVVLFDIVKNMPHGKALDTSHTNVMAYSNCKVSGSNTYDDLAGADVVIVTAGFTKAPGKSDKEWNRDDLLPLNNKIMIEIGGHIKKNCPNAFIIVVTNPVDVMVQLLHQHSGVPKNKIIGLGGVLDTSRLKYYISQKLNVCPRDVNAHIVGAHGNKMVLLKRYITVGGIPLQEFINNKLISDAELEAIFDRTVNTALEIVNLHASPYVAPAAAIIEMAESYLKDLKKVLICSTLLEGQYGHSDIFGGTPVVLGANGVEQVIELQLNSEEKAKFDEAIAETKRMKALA

[4] = inhibition of 3D7 malaria parasite growth – strain 3D7 (AID 2306); details: P. falciparum 3D7 erythrocytic growth, LDH absorbance, 72 h; at 2 µM; stronger effect = higher value
[5] = target: Calcium-dependent protein kinase 1 (Plasmodium falciparum (isolate 3D7)) (UniProt P62344); test: PfCDPK1 kinase inhibitors, biochemical, TCAMS library (AID 1159585; cut-off not given, nearly all actives have IC50 up to about 0.98 µM;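 note: inhibitors leave more ATP so luminescence rises with inhibition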); details: recombinant PfCDPK1, Kinase-Glo ATP depletion luminescence
Calcium-dependent protein kinase 1 (Plasmodium falciparum (isolate 3D7)), sequence (P62344 whole entry, looked up): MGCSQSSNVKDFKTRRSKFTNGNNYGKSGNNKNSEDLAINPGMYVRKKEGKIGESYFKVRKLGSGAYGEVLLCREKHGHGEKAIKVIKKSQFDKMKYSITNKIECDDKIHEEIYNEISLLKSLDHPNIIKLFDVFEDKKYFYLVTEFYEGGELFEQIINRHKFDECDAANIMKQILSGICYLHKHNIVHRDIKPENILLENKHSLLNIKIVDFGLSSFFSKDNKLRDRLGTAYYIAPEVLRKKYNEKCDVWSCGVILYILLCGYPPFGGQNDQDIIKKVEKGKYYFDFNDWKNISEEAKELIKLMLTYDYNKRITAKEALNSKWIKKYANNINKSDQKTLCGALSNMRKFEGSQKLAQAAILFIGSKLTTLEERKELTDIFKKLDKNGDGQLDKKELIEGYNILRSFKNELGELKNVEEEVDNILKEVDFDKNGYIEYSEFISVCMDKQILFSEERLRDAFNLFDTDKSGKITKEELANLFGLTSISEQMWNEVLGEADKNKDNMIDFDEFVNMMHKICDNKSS

[6] = target: Plasmodium falciparum protein kinase 6 (PK6, PF3D7_1337100) (UniProt Q8IDW1); test: PfPK6 kinase inhibitors, biochemical, TCAMS library (AID 1159586); details: recombinant PfPK6, Kinase-Glo ATP depletion luminescence
Plasmodium falciparum protein kinase 6 (PK6, PF3D7_1337100), sequence (Q8IDW1 1-305): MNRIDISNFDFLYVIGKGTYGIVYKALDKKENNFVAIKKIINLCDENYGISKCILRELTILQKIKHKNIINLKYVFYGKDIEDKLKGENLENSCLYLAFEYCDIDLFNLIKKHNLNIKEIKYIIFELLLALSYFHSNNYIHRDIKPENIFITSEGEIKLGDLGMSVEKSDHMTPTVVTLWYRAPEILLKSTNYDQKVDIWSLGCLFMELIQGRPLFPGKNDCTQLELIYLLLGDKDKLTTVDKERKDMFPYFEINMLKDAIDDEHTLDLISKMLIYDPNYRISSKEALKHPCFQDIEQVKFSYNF

[7] = target: Protein kinase 7 (PK7), Plasmodium falciparum 3D7 (PF3D7_0213400) (UniProt Q7YTF7); test: inhibition of Plasmodium PK7 catalytic activity – biochemical, TCAMS antimalarial set, Kinase-Glo luminescence (AID 1159587); details: recombinant PfPK7, Kinase-Glo ATP depletion luminescence
Protein kinase 7 (PK7), Plasmodium falciparum 3D7 (PF3D7_0213400), sequence (Q7YTF7 1-343): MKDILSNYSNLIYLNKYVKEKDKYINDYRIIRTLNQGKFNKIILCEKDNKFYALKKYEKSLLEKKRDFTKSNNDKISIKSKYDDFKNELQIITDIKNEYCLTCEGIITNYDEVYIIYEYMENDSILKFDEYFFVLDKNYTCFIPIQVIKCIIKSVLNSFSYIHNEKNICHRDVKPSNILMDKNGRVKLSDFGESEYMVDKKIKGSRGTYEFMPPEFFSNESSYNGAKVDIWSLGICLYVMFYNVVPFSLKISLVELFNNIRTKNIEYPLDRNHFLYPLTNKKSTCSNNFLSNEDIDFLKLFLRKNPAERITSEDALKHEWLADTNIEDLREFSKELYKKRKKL

[8] = target: Calcium-dependent protein kinase 4 (Plasmodium falciparum (isolate 3D7)) (UniProt Q8IBS5); test: PfCDPK4 kinase inhibitors, biochemical, TCAMS library (AID 1159588; cut-off not given, nearly all actives have IC50 up to about 0.91 µM); details: recombinant PfCDPK4, Kinase-Glo ATP depletion luminescence
Calcium-dependent protein kinase 4 (Plasmodium falciparum (isolate 3D7)), sequence (Q8IBS5 whole entry, looked up): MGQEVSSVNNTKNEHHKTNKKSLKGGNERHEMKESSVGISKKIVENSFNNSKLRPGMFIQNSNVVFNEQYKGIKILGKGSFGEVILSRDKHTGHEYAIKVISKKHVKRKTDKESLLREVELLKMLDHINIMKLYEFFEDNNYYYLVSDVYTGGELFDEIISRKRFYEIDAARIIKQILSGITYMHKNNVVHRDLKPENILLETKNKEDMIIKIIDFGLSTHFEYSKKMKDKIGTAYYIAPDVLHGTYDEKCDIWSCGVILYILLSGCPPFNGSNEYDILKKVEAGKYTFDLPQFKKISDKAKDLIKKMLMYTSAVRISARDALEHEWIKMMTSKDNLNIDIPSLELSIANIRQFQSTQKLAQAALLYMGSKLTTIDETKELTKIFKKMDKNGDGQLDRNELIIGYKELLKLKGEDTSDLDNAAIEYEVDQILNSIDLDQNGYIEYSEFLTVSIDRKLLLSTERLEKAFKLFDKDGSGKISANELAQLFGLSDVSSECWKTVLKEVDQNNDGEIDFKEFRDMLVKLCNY

Compound	growth inhibition [1]	inhibition [2]	inhibition [3]	growth inhibition [4]	outcome [5]	outcome [6]	outcome [7]	outcome [8]
CC1CCCC(NC(=O)CCOc2ccccc2)C1 (configuration not stated)	32%	-14%	-2%	96% (active)	inactive	inactive	inactive	inactive
COc1ccc2ncc(F)c(CCN3CCC(NCc4cc(C)c5c(c4)OCCO5)CC3)c2n1	67% (active)	20%	0%	100% (active)	inactive	inactive	inactive	inactive
CCNC(=O)N1CCN(c2nc(-c3ccccc3)nc(COC)c2Cc2ccc(C)cc2)CC1	94% (active)	27%	0%	95% (active)	inactive	inactive	inactive	inactive
Cc1nc(NCCCn2ccnc2)cc(-c2cncc(-c3ccc(OC(F)(F)F)cc3)c2)n1	11%	2%	2%	99% (active)	inactive	inactive	inactive	inactive
O=C(Nc1cccc([N+](=O)[O-])c1)Nc1cccc(C(F)(F)F)c1	81% (active)	0%	-8%	92% (active)	inactive	inactive	inactive	inactive
CCCCCCNC(=O)C1Cc2c([nH]c3ccccc23)C2(CCN(CCc3ccccc3)CC2)N1 (configuration not stated)	34%	41%	4%	96% (active)	inactive	inactive	inactive	inactive
N/C(=N\c1cccc(Cc2ccc([N+](=O)[O-])cc2)n1)Nc1ccccc1	19%	28%	4%	96% (active)	inactive	inactive	inactive	inactive
CCC(C)NS(=O)(=O)c1ccc2nc(Nc3ccc(C)c(Cl)c3)n(C3CCCCC3)c2c1 (configuration not stated)	98% (active)	-8%	5%	99% (active)	inactive	inactive	inactive	inactive
CCc1cccc(OCCCON2C(N)=NC(N)=NC2(C)C)c1	94% (active)	63% (active)	5%	95% (active)	inactive	inactive	inactive	inactive
CCCCN(C(=O)c1ccccc1Cl)c1nnc(-c2ccccc2C)s1	86% (active)	12%	0%	90% (active)	inactive	inactive	inactive	inactive
Cc1cc(NN=Cc2ccccc2F)c2cccc(C)c2n1	14%	7%	-2%	102% (active)	inactive	inactive	inactive	inactive
CC(C)(C)c1ccc(CNC(=O)c2ccc(CNC3CCC(N)CC3)s2)cc1 (configuration not stated)	10%	41%	4%	100% (active)	inactive	inactive	inactive	inactive
O=C(Nc1cccc(-c2cccc(-c3nc4ccc(C(F)(F)F)cc4[nH]3)c2)c1)c1ccc(=O)[nH]n1	26%	63% (active)	0%	103% (active)	inactive	inactive	inactive	inactive
CCNc1cc(C)nc(Nc2ccc(NC(=O)c3ccco3)cc2)n1	32%	24%	-2%	95% (active)	inactive	inactive	inactive	inactive
COc1cccc(CN2CCCC(CCC(=O)Nc3ccc(C(F)(F)F)cc3)C2)c1O (configuration not stated)	97% (active)	15%	-2%	98% (active)	inactive	inactive	inactive	inactive
Cc1ccc(NS(=O)(=O)c2cccs2)cc1-c1cccc(C(=O)Nc2ccc(F)cc2)c1	100% (active)	38%	0%	99% (active)	inactive	inactive	inactive	inactive
COc1ccc(CCn2c(=N)c(C(=O)NCc3ccccc3)cc3c(=O)n4cccc(C)c4nc32)cc1	37%	29%	-3%	102% (active)	inactive	inactive	inactive	inactive
COc1ccc(-c2nc3nc4ccccc4cc3[nH]2)c(OCC(O)CNC(C)C)c1 (configuration not stated)	96% (active)	19%	-1%	98% (active)	inactive	inactive	inactive	inactive
CCOc1cc(C=NNc2nc3ccccc3[nH]2)ccc1OCc1ccc([N+](=O)[O-])cc1	1%	2%	-6%	100% (active)	inactive	inactive	inactive	inactive
Clc1ccc(OC2CCC(Cn3ccnc3)(c3ccc(Cl)cc3Cl)CC2)c(Cl)c1 (configuration not stated)	86% (active)	4%	-4%	98% (active)	inactive	inactive	inactive	inactive

Compound	growth inhibition [1]	inhibition [2]	inhibition [3]	growth inhibition [4]	outcome [5]	outcome [6]	outcome [7]	outcome [8]
CCCCC1(c2ccc(F)cc2)NC(=O)N(CC(=O)c2cc(C)n(Cc3ccco3)c2C)C1=O (configuration not stated)	28%	6%	-3%	82% (active)	inactive	inactive	inactive	inactive
COc1cc2c(c(OC)c1[N+](=O)[O-])C=CC1(O2)N(C)c2ccc([N+](=O)[O-])cc2C1(C)C (configuration not stated)	89% (active)	-13%	-5%	92% (active)	inactive	inactive	inactive	inactive
O=C(Nc1ccc(-c2nc3ccccc3[nH]2)cc1)c1ccc([N+](=O)[O-])s1	77% (active)	83% (active)	-6%	101% (active)	inactive	inactive	inactive	inactive
CC1(C)N=C(N)N=C(N)N1OCC=Cc1ccccc1	96% (active)	62% (active)	-3%	94% (active)	inactive	inactive	inactive	inactive
CC(C)(C)C/C=C\c1ccc(C(=O)NCC2CC2)cc1	88% (active)	0%	-2%	94% (active)	inactive	inactive	inactive	inactive
O=C(NCCCN(Cc1ccc(F)cc1)c1ccccn1)C(c1cc2ccccc2o1)N1CCN(C(c2ccccc2)c2ccccc2)CC1 (configuration not stated)	53% (active)	14%	1%	97% (active)	inactive	inactive	inactive	inactive
COc1ccc2nccc(N3CCN(CCNCc4ccc5c(n4)NC(=O)CS5)CC3)c2c1	23%	18%	-2%	97% (active)	inactive	inactive	inactive	inactive
O=[N+]([O-])c1ccc(N2CCCN(C(=S)Nc3ccc(F)cc3Br)CC2)nc1	99% (active)	4%	-3%	100% (active)	inactive	inactive	inactive	inactive
O=C(N[C@@H](Cc1ccccc1)CN1CCC(Oc2ccc(F)cc2)CC1)c1ccc(OCCCN2CCCCC2)cc1	92% (active)	38%	3%	102% (active)	inactive	inactive	inactive	inactive
CCOc1cccc(C(=O)Nc2cccc(CN3CCCN(Cc4ccc(O)cc4)CC3)c2)c1	31%	23%	1%	91% (active)	inactive	inactive	inactive	inactive
COc1ccc(Cl)cc1N1CCN(CCCNC(=O)c2ccc(-c3nc4cc(Cl)c(C)cc4[nH]3)s2)CC1	97% (active)	-1%	1%	102% (active)	inactive	inactive	inactive	inactive
O=S(=O)(c1ccccc1)n1ccc2cc(Nc3ncnc4cc(C#C[C@H]5CCCN5)sc34)ccc21	56% (active)	50% (active)	-3%	85% (active)	inactive	inactive	inactive	inactive
Cc1cc(NCCc2ccc(O)cc2)nc(NCC(c2ccccc2)c2ccccc2)n1	77% (active)	22%	1%	102% (active)	inactive	inactive	inactive	inactive
O=C(/C=C/c1ccc(Cl)c(Cl)c1)NCCCCCN1CCC(NC(=O)c2ccc(F)cc2)CC1	13%	14%	-1%	102% (active)	inactive	inactive	inactive	inactive
Cc1cccc2[nH]c(-c3ccc(-c4ccc(CN5CCCCC5)cc4)s3)nc12	87% (active)	16%	-2%	99% (active)	inactive	inactive	inactive	inactive
CCCCCN1CCCCC(NS(=O)(=O)c2ccc(C(=O)Nc3cccc(C(F)(F)F)c3)cc2)C1 (configuration not stated)	2%	14%	-2%	93% (active)	inactive	inactive	inactive	inactive
CCCC(=O)c1cnc2c(I)cccc2c1Nc1ccccc1C	26%	7%	4%	90% (active)	inactive	inactive	inactive	inactive
CCOC(=O)c1c(C)noc1Nc1ccc(OC)cc1	-6%	-1%	-6%	99% (active)	inactive	inactive	inactive	inactive
N#Cc1ccc(CNCCCCCCCNCc2ccc(-c3ccccc3)cc2)cc1	10%	19%	3%	87% (active)	inactive	inactive	inactive	inactive
